{"source": "PubChem BioAssay (EPA / NIEHS)", "note": "Where a structure was tested more than once in an assay, its records may differ in their call. Active and inactive are the calls of the source. How the source made its calls: active means hit-call score of the fitted dose curve at least 0.9, where 1 is the maximum; inactive means score below 0.9."}
{"test": "BSK_4H_Eotaxin3: BioMAP Diversity Plus: 4H Assay for Eotaxin 3 Biomarker Activity (AID 2283000)", "details": "primary human endothelial cells (HUVEC); actives raise or lower the signal", "description": "BSK_4H is a cell-based, multiplexed-readout assay that uses umbilical vein endothelium, a human vascular primary cell, with measurements taken at 24 hours after chemical dosing in a 96-well plate.BSK_4H_Eotaxin3 is an assay component measured in the BSK_4H assay. It measures Eotaxin-3 antibody related to regulation of gene expression using ELISA technology.Data from the assay component BSK_4H_Eotaxin3 was analyzed into 1 assay endpoint. This assay endpoint, BSK_4H_Eotaxin3, was analyzed with bidirectional fitting relative to DMSO as the negative control and baseline of activity. Using a type of binding reporter, gain or loss-of-signal activity can be used to understand changes in the signaling as they relate to the gene CCL26. Furthermore, this assay endpoint can be referred to as a primary readout, because this assay has produced multiple assay endpoints where this one serves a signaling function. To generalize the intended target to other relatable targets, this assay endpoint is annotated to the cytokine intended target family, where the subfamily is chemotactic factor.\nThe levels of cell surface (or secreted, indicated by the prefix \"s\") biomarker endpoints were measured by ELISA. Overt cytotoxicity to cells in confluent adherent cultures (all systems other than the BT system) was assessed by measuring total protein levels using sulforhodamine B (SRB) staining in parallel cultures at the time of biomarker measurements, indicated as SRB endpoints. For proliferation assays for adherent cell types, individual cell types are cultured at sub-confluence and relative cell numbers quantified by SRB staining at time points optimized for each system (48 h: 3C and CASM3C systems; 72 h: BT and HDF3CGF systems; 96 h: SAg system). SRB was performed by staining cells with 0.1% SRB after fixation with 10% TCA and reading wells at 560 nm.Viability and proliferation of PBMC (T cells) was quantified by Alamar Blue reduction for the SAg and BT systems. For PBMC viability (referred to as PBMC Cytotoxicity within the assay endpoint names), cells were plated (75,000/well in a 96-well plate) and then chemical samples added for 1 h before addition of activators, SEB and TSST-1 (20 ng/mL final concentration each). Cells were incubated for 90 h. Then, Alamar Blue (20 uL/well) (Invitrogen, Cat DAL1100) was added for 6 h, and the plates were read with a fluorescence microplate reader at 546/580 nm (excitation/emission). For PBMC proliferation, cells were plated and activated as above but incubated for only 16 h prior to addition of Alamar Blue. Plates were read after 6 h."}
{"smiles": "Cc1c([N+](=O)[O-])cc2c(c1[N+](=O)[O-])C(C)(C)CC2(C)C", "AC50": "2.15 µM (active)"}
{"smiles": "COP(N)(=S)OC", "outcome": "inactive"}
{"smiles": "N#Cc1cc([N+](=O)[O-])ccc1N", "AC50": "4.4 µM (active)"}
{"smiles": "COP(=O)(CCC(=O)NCO)OC", "outcome": "inactive", "AC50": "0.15 µM (active)"}
{"smiles": "CCCCN(CCCC)SN(C)C(=O)Oc1cccc2c1OC(C)(C)C2", "AC50": "29.3 µM (active)"}
{"smiles": "CSC(C)(C)C=NO", "outcome": "inactive"}
{"smiles": "COC(=O)C(F)(F)C(F)(F)OC(F)(C(F)(F)F)C(F)(F)OC(F)=C(F)F", "note": "(stereo not given)", "outcome": "inactive"}
{"smiles": "c1ccc2c(c1)Nc1ccccc1S2", "outcome": "inactive"}
{"smiles": "CCOC(=O)c1ccccc1C(=O)OCC", "outcome": "inactive"}
{"smiles": "O=C(O)C1C(C(=O)O)C2(Cl)C(Cl)=C(Cl)C1(Cl)C2(Cl)Cl", "note": "(stereo not given)", "outcome": "inactive"}
{"smiles": "O=P(OCC(Br)CBr)(OCC(Br)CBr)OCC(Br)CBr", "note": "(stereo not given)", "outcome": "inactive"}
{"smiles": "CCCCC(CC)COC(=O)c1c(Br)c(Br)c(Br)c(Br)c1C(=O)OCC(CC)CCCC", "note": "(stereo not given)", "outcome": "inactive"}
{"smiles": "Nc1ccc(Cl)cc1", "outcome": "inactive"}
{"smiles": "O=c1ssc(Cl)c1Cl", "AC50": "4.22 µM (active)"}
{"smiles": "O=[N+]([O-])c1ccccc1", "outcome": "inactive"}
{"smiles": "CCC(C)(C)c1ccc(O)cc1", "outcome": "inactive"}
{"smiles": "ClC(Cl)c1ccccc1", "outcome": "inactive"}
{"smiles": "O=[N+]([O-])c1ccc(Cl)c(Cl)c1", "outcome": "inactive"}
{"smiles": "CCN(CC)c1ccccc1", "outcome": "inactive"}
{"smiles": "[N-]=[N+]=[N-]", "outcome": "inactive"}
{"smiles": "CCOP(=S)(OCC)SCS(=O)(=O)CC", "outcome": "inactive"}
{"smiles": "OCC(F)(F)OC(F)(F)C(F)(F)OC(F)(F)C(F)(F)OC(F)(F)CO", "outcome": "inactive"}
{"smiles": "CCC1(c2ccccc2)C(=O)N=C(O)NC1=O", "note": "(stereo not given)", "outcome": "inactive"}
{"smiles": "CCCCN(CCCC)N=O", "outcome": "inactive"}
{"smiles": "Cc1ccc2c(c1N)C(=O)c1ccccc1C2=O", "AC50": "9.4 µM (active)"}
{"smiles": "O=C(O)C(F)(F)OC(F)(F)C(F)(F)OC(F)(F)F", "outcome": "inactive"}
{"smiles": "Cc1ccc([N+](=O)[O-])cc1C", "outcome": "inactive"}
{"smiles": "OCC1CO1", "note": "(stereo not given)", "outcome": "inactive"}
{"smiles": "CN(C)C(=O)Cl", "outcome": "inactive"}
{"smiles": "O=C(O)C(F)(OC(F)(F)C(F)(F)C(F)(F)F)C(F)(F)F", "note": "(stereo not given)", "outcome": "inactive", "AC50": "8.11 µM (active)"}
{"smiles": "OCC(F)(F)OC(F)(F)C(F)(F)OC(F)(F)CO", "outcome": "inactive"}
{"smiles": "CC(C)Nc1ccc(Nc2ccccc2)cc1", "AC50": "8.74 µM (active)"}
{"smiles": "CCCCc1ccccc1", "outcome": "inactive"}
{"smiles": "CC(C)(C)c1ccc(O)cc1", "outcome": "inactive"}
{"smiles": "O=P(Oc1ccccc1)(Oc1ccccc1)Oc1ccccc1", "AC50": "33.8 µM (active)"}
{"smiles": "O=C(O)C=CC(F)(C(F)(F)F)C(F)(F)F", "outcome": "inactive"}
{"smiles": "CC(C)(C)OOC(C)(C)C", "outcome": "inactive"}
{"smiles": "Cc1ccc(N)cc1N", "outcome": "inactive"}
